NOMO-1 viab: NOMO-1 AML cell viability reduction, primary screen, STK33 inhibitor project, CellTiter-Glo luminescence; NOMO-1 AML viability, 72 h; AID 2330, 2010; inhibition, % (test concentration not listed); hit rate 7.5% among 37,000; in the data active = inhibition above about 80%
ID4 binder: binders of human ID4 protein, primary screen, biochemical, small molecule microarray, single point; DNA-binding protein inhibitor ID-4 (Homo sapiens), P47928; Flag-ID4 binding, fluorescence F/B; calls only; hit rate 1.2% among 31,000; AID 624137, 2012; call rule not given here;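 also: a binder raises fluorescence above local background on the spot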
Target sequence (P47928 whole entry, looked up): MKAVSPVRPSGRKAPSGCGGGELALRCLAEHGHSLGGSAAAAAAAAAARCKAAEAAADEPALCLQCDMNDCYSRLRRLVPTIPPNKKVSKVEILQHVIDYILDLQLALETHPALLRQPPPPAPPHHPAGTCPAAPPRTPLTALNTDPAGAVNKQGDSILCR
p53 PUMA act: mutant p53 pathway re-activators, primary screen, cell-based, SW480, luciferase, single point, HTS; SW480 PUMA-promoter luciferase, p53 mutant reactivation; hit rate 1.5% among 28,000; activation, % at 9.98 µM; in the data active = activation above about 52%
STK33 inh: STK33 kinase inhibitors, primary screen, biochemical, luminescence, ADP-Glo, MBP substrate | hit rate 0.44% among 27,000 | inhibition, % at 12.5 µM | AID 2322, 2010 | Serine/threonine-protein kinase 33 (Homo sapiens), Q9BYT3; in the data active = inhibition above about 20%
Numbers stand for hits; – = inactive; · = no result shown; + = active, no number. Many of the other results were omitted from the sample, so hits are more common in it than they were.

SMILES	NOMO-1 viab	ID4 binder	p53 PUMA act	STK33 inh
CCCc1cc(=O)[nH]c(SCC(=O)Nc2ccc3c(c2)OCCO3)n1	–	–	–	–
C[C@@H]1CN([C@H](C)CO)C(=O)c2cccc(NC(=O)Nc3ccc(C(F)(F)F)cc3)c2O[C@H]1CN(C)Cc1ccc(Cl)c(Cl)c1	104	·	·	·
Cn1c(SCC(=O)Nc2cc(=O)n(C)c(=O)n2C)nc2sc3c(c2c1=O)CCC3	–	–	–	–
COc1ccc(C(=O)NC(c2ccc(OC)c(OC)c2)c2cc(Cl)c3cccnc3c2O)cc1 (stereo unspecified)	122	–	–	–
C[C@@H]1CN([C@@H](C)CO)C(=O)c2cc(NC(=O)Nc3ccc4c(c3)OCO4)ccc2O[C@@H]1CN(C)C(=O)Nc1ccc(C(F)(F)F)cc1	93	–	–	–
Cc1ccc(S(=O)(=O)Nc2ccc3c(c2)C(=O)N([C@H](C)CO)C[C@@H](C)[C@@H](CN(C)Cc2ccc(C(=O)Nc4ccccc4N)cc2)O3)cc1	110.2	·	·	·
CCOC(=O)C1=C(CSc2ccc(Cl)cc2)NC(=O)NC1c1cc(C)ccc1C (stereo unspecified)	115	·	·	·
COC(=O)C1=CN(c2cccc(C(F)(F)F)c2)C=C(C(=O)OC)C1c1ccsc1	–	·	·	·
CCOC(=O)c1ccc(-n2c(C)cc(C=C3C(=O)NC(=S)NC3=O)c2C)cc1	121	·	·	–
C[C@H](CO)N1C[C@H](C)[C@H](CN(C)S(=O)(=O)c2ccc(F)cc2)Oc2ccc(NC(=O)C3CCCCC3)cc2CC1=O	–	·	·	·
O=C(NCc1nc2ccccc2n1Cc1ccccc1)c1ccccc1	–	–	–	–
COc1ccc(-c2nc(Nc3nc(C)cc(C)n3)n[nH]2)cc1OC	–	+	85	–
COc1cccc(CN(C)C[C@@H]2OCc3cnnn3CCCC(=O)N([C@H](C)CO)C[C@@H]2C)c1	·	·	·	–
C[C@@H]1CN([C@@H](C)CO)C(=O)Cc2cc(NC(=O)Nc3ccc(C(F)(F)F)cc3)ccc2O[C@@H]1CN(C)C(=O)NC1CCCCC1	113	–	–	–
COc1cc2oc(-c3ccccc3)cc(=O)c2c(O)c1OC	–	–	–	–
C[C@@H]1CN([C@@H](C)CO)C(=O)c2cccc(NC(=O)NC3CCCCC3)c2O[C@H]1CN(C)Cc1ccc(C(F)(F)F)cc1	93	·	·	·
CSc1sc(C(=O)Sc2ccccc2)cc1S(=O)(=O)C(C)C	106	·	·	·
Cc1ccc(N(CC(O)Cn2c3ccccc3c3ccccc32)S(C)(=O)=O)cc1 (stereo unspecified)	–	–	–	–
C[C@H](CO)N1C[C@H](C)[C@@H](CN(C)Cc2ccc(Oc3ccccc3)cc2)Oc2ccc(NC(=O)Nc3ccc(F)cc3)cc2C1=O	–	·	·	·
COC1CC(O[C@H]2CC[C@]3(C)C4CC[C@@]5(C)C(=O)[C@]4(CC[C@@H]3C2)CC[C@@H]5C2=CC(=O)OC2)OC(C)C1OC1OC(COC2OC(CO)C(O)C(O)C2O)C(O)C(O)C1O (stereo partly specified)	111	–	–	–
C[C@@H]1CN([C@@H](C)CO)C(=O)Cc2cc(NC(=O)Nc3ccc(C(F)(F)F)cc3)ccc2O[C@@H]1CN(C)Cc1ccc(C(=O)O)cc1	–	–	–	–
COc1cc(O)cc2cc3c(c(O)c12)C(=O)C[C@@](C)(O)C3	–	·	–	–
CC(C)(C)c1cc(C(=O)CSc2nc3ccccc3[nH]2)cc(C(C)(C)C)c1O	102	–	–	–
O=c1cc(CO)oc(C(Nc2ccccn2)c2ccccc2O)c1O (stereo unspecified)	·	–	–	·
CCOc1cccc2cc(C(=O)NCc3ccco3)c(=O)oc12	·	–	–	–
SMILES	NOMO-1 viab	ID4 binder	p53 PUMA act	STK33 inh
NC(=O)c1c(NC(=O)C(Cc2ccccc2)N2C(=O)c3ccccc3C2=O)sc2c1CCCC2 (stereo unspecified)	–	+	–	–
COc1c(OC)c(O)c2c(=O)cc(-c3ccc(O)cc3)oc2c1OC	115	–	–	29
CNC[C@@H]1OCCCC[C@H](C)Oc2ccc(NS(=O)(=O)c3cn(C)cn3)cc2C(=O)N([C@@H](C)CO)C[C@@H]1C	·	+	–	·
CC(C)NC(=O)N(C)C[C@@H]1Oc2c(NC(=O)Nc3ccc(C(F)(F)F)cc3)cccc2C(=O)N([C@H](C)CO)C[C@@H]1C	117	·	·	·
Cc1cc(C)nc(N(C#N)C(C(=O)c2ccccc2)c2ccccc2)n1 (stereo unspecified)	110	–	–	–
O=C(CCCN1C(=O)c2cccc3cccc(c23)C1=O)Nc1ccccc1Br	–	–	–	–
COc1ccc(CN(C)C[C@H]2Oc3ccc(NS(=O)(=O)c4ccc(F)cc4)cc3C(=O)N([C@@H](C)CO)C[C@@H]2C)cc1	–	·	·	–
O=C(/C=C/c1ccccc1)CC(O)CCc1ccccc1 (stereo unspecified)	–	–	–	–
CC(C)NC(=O)N(C)C[C@H]1Oc2c(NC(=O)Nc3ccc(C(F)(F)F)cc3)cccc2C(=O)N([C@@H](C)CO)C[C@H]1C	121	·	·	·
O=C(CN1C(=O)c2ccccc2S1(=O)=O)NCC1CCCO1 (stereo unspecified)	–	–	–	–
C[C@H]1CN([C@@H](C)CO)C(=O)c2cc(NC(=O)Nc3ccc(F)cc3)ccc2O[C@H]1CN(C)Cc1ccc(Oc2ccccc2)cc1	–	·	·	–
C[C@@H]1CN([C@@H](C)CO)C(=O)c2cc(NC(=O)Cc3cn(C)c4ccccc34)ccc2O[C@H]1CN(C)Cc1ccc2c(c1)OCO2	–	·	·	–
C[C@H](CO)N1C[C@H](C)[C@H](CN(C)Cc2ccc3c(c2)OCO3)Oc2ncc(-c3cccc(C(F)(F)F)c3)cc2C1=O	·	·	·	–
C[C@@H]1CN([C@H](C)CO)C(=O)c2cccc(NC(=O)Nc3ccc(C(F)(F)F)cc3)c2O[C@@H]1CN(C)S(=O)(=O)c1ccc(Cl)cc1	117	–	–	·
C[C@H]1CN([C@@H](C)CO)C(=O)Cc2cc(NS(C)(=O)=O)ccc2O[C@H]1CN(C)C(=O)Nc1ccc(F)cc1	–	·	·	–
COc1cccc2c1C(=O)c1c(O)c3c(c(O)c1C2=O)C[C@@](O)(C(=O)CO)C[C@@H]3O[C@H]1C[C@H](N)[C@H](O)[C@H](C)O1	98.6	·	–	–
C[C@@H]1CN([C@H](C)CO)C(=O)Cc2cc(NC(=O)CCC(F)(F)F)ccc2O[C@@H]1CN(C)Cc1ccc(Cl)c(Cl)c1	116	·	·	–
O=C1C(Nc2ccccc2)=CC(=O)c2ncccc21	142	·	–	–
CCC1=C/C(=C\N(C)c2ccccc2)C(=O)S1	·	–	75	·
